Assay outcomes from PubChem BioAssay.
An excerpt weighted towards active compounds, which were near 21% of everything screened.
D3 ag = D3 dopamine receptor (human) agonism; D3R DiscoveRx beta-arrestin cells, luminescence, 90 min; max activation, %; 410,000 tested, 0.58% active; in the data active = max activation above about 30%
Target sequence (P35462 whole entry, looked up): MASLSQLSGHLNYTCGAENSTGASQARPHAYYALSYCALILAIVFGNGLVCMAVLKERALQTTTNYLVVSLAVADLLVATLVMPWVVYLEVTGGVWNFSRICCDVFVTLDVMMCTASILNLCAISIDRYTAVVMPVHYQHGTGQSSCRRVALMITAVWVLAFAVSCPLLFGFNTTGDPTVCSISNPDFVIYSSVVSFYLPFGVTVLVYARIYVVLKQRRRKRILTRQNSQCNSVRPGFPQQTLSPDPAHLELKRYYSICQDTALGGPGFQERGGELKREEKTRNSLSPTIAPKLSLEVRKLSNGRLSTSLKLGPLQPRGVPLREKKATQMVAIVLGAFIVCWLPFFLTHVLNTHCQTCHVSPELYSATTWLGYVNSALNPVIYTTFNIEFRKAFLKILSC
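Agonist mode: compounds and dopamine controls were applied to plated cells for 90 min at 37 degrees C after an overnight attachment at 1500 cells/well. Luminescent read-out followed 30 - 60 minutes at room temperature with DiscoveRx detection reagent.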
D3 antag = D3 dopamine receptor (human) antagonism | D3R cells, DiscoveRx beta-arrestin luminescence, antagonist mode; stronger effect = lower value | 360,000 tested, 2.5% active | P35462 | AID 652054 | max response, negative = inhibition, %; in the data active = max response below about -50%; inconclusive = no clear call, values can overlap the other calls
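Cells expressing the human receptor were seeded at 1500 cells/well, incubated overnight at 37 degrees C in 5% CO2, then exposed to library compounds with dopamine controls for 90 minutes at 37 degrees C before luminescent detection.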
IL1B secr inh = blocks inflammasome-driven IL-1 beta release. activity change, % at 57.5 µM. AID 743279. 360,000 tested, 4.7% active. THP-1 LPS/ATP IL-1B secretion, AlphaLISA, 16 h; stronger effect = lower value; in the data active = activity change below about -50%; inconclusive = mostly about -30% to -49%
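Secreted IL-1B measured by AlphaLISA bead assay after 16 h compound exposure of THP-1 cells; compounds (final up to 57.5 uM) added 1 h before LPS (250 ng/mL) and ATP (1.25 mM) stimulation; lower signal means less secretion.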
DT40 TDP1 no CPT = qHTS for Inhibitors of human tyrosyl-DNA phosphodiesterase 1 (TDP1): qHTS in cells in absence of CPT. Potency, µM (highest dose often 46.2 µM), usual class: inhibitors. 420,000 tested, 15% active. DT40 Tdp1-/- hTDP1 cells, no CPT, ATP luminescence, 48 h; also: nearly all actives have a fitted effect of over 55% in size
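Growth kinetics read by CellTiter-Glo luminescence after ≥48 hr at 37 °C. Cells: DT40 Tdp1-/- stably carrying human TDP1, 400 per well, compound exposure in the absence of CPT (DMSO vehicle).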
ClpP mod = qHTS Assay for Activators of ClpP | ATP-dependent Clp protease proteolytic subunit (Bacillus subtilis (strain 168)), P80244 | purified B. subtilis ClpP, FRET peptide cleavage, 20 min | Potency, µM (top dose mostly 57.5 µM) | 340,000 tested, 1.9% active | AID 651965, 2013; active = well fitted falling curve with a large enough effect; inconclusive = small, poorly fitted or top-dose-only effect; inactive = no such curve, though single readings can be large or run the other way; also: the source files actives as falling curves though it sought activators and does not explain the sign; nearly all actives have a fitted effect of over 65% in size
Target sequence (P80244 whole entry, looked up): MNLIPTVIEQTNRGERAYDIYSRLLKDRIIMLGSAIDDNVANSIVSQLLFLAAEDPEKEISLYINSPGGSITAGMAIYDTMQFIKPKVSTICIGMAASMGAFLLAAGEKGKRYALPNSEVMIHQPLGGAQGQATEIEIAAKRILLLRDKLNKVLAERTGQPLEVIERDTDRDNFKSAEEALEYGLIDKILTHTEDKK
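FRET quenching reversal measured ClpP activation: 10 microg/mL B. subtilis ClpP at pH 8 with the FRET-FV decapeptide, read at 430 nm after 320 nm excitation. The 20-min minus 0-min signal was scaled between DMSO/no-enzyme wells and ADEP (5.8 microM final).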
TDP1 cell CPT = growth inhibition of DT40 Tdp1-/-;hTDP1 cells with camptothecin (screen for TDP1 inhibitors); chicken DT40 Tdp1-/-;hTDP1 cells + 20 nM CPT, ATP luminescence, 48 h; Potency, µM (series often up to 46.2 µM), actives largely listed as inhibitors; 420,000 tested, 12% active; also: nearly all actives have a fitted effect of over 55% in size
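Chicken DT40 Tdp1-/- cells stably complemented with human TDP1 were seeded at 400 cells/well in medium containing 20 nM camptothecin, exposed to pin-transferred compounds, and grown at 37 °C for at least 48 hr. Viability was read as ATP luminescence.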
A number is an active result; n = inactive; u = inconclusive; x = not tested or not shown; ! = a repeat was not active. Unless noted, calls follow the shape of the dose curve; as a rule, active = well fitted inhibition curve with a large enough effect; inconclusive = small, poorly fitted or top-dose-only effect; inactive = flat fitted curve, though single readings scatter.

SMILES	D3 ag	D3 antag	IL1B secr inh	DT40 TDP1 no CPT	ClpP mod	TDP1 cell CPT
CCOc1ccccc1CNC(=O)C1CCN(Cc2cc3ccccc3n2Cc2ccccc2)CC1	n	x	x	16.4µM	n	u
Cc1noc2ncnc(Oc3ccccc3)c12	n	n	n	n	25µM	n
COc1ccc(N2CCN(C(=O)c3ccc(Cn4c(=S)[nH]c5ccc(N6CCOCC6)cc5c4=O)cc3)CC2)cc1	n	n	n	18.4µM	x	23.1µM
COc1ccccc1/C=C(\NC(=O)c1ccccc1)C(=O)NCc1ccco1	n	n	n	n	x	u
Cc1ccc(C(=O)c2c3ccccc3[n+]([O-])n2CCC(=O)O)cc1	n	u	n	n	n	n
COc1ccccc1CNC(=O)CCCn1c(=O)c2ccccc2n(Cc2ccccc2C#N)c1=O	n	x	x	4.6µM	n	26µM
CC(C)c1ccc(NC(=O)C2Cc3c(-c4cccc(F)c4)ccnc3O2)cc1 (centres undefined)	n	n	-67	9.2µM	n	16µM
COc1sc(SC)cc1/C=N/NC(=O)c1ccncc1	n	n	n	n	x	n
O=C(c1ccco1)N1CCN(c2ncnc3c(-c4ccccc4)nsc23)CC1	n	n	n	21µM	n	18µM
CCc1cccc2c(-c3ccc(F)cc3)nc(SCC(=O)Nc3ccccc3)nc12	n	x	x	n	n	u
Cc1ccc(/C=C/c2nnc(-c3cccc(C)c3)o2)cc1	n	n	n	n	32µM	n
CCOC(=O)N1CCC(NC(=O)c2ccc3c(c2)N(Cc2ccc(Cl)cc2)C(=O)c2ccccc2S3=O)CC1 (centres undefined)	n	x	x	23.1µM	n	u
CC1(C)Cc2c(C#N)c(NCCN3CCOCC3)nc(-c3ccco3)c2CO1	n	n	n	u	32µM	n
O=C(NC1CC(=O)N(c2ccc(F)cc2)C1)c1ccc(S(=O)(=O)N2CCOCC2)cc1 (centres undefined)	n	x	x	n	n	n
CCOC(=O)c1cc(-c2ccccc2)n(CCC(=O)Nc2cc(OCC)ccc2OCC)c1C	n	x	x	u	n	16µM
C=CCn1c(SCC(=O)N(CCOC)c2c(N)n(CC(C)C)c(=O)[nH]c2=O)nc2ccccc21	n	n	n	n	n	n
COc1ccc(-c2cc(C(=O)NCCc3ccccc3)c3c(-c4ccc(Cl)cc4)[nH]nc3n2)cc1	n	x	x	10.3µM	n	11.6µM
COc1cc(C2C(C#N)=C(N)OC3=C2C(=O)CC(C)(C)C3)cc([N+](=O)[O-])c1O (centres undefined)	n	u	n	n	n	n
CC(C)(C)C(=O)Cn1ncc(Cl)c(Cl)c1=O	n	n	-101	10µM	n	16µM
O=C(c1ccco1)N1CCN(c2ncnc3c2[nH]c2ccc(Br)cc23)CC1	n	n	u	23µM	u	u
COCCNc1ncnc2c1cnn2Cc1ccccc1Cl	n	n	n	18µM	n	u
Cc1ccccc1-c1ccc2ncnc(N3CCNCC3)c2c1	x	x	x	n	x	n
Cc1ccc2oc(-c3cc(NC(=O)Cc4ccccc4)ccc3Cl)nc2c1	n	x	x	u	n	u
CCCC(=O)Nc1ccc(C(=O)NNC(=S)NC(=O)c2cccs2)cc1	n	n	n	u	n	u
COc1ccc(C(=O)Nc2cccc3c2CCCC3)c(OC)c1	n	n	n	u	x	n
SMILES	D3 ag	D3 antag	IL1B secr inh	DT40 TDP1 no CPT	ClpP mod	TDP1 cell CPT
O=C(O)C1CCCCN1C(=O)c1ccc(S(=O)(=O)N2CCCCCC2)cc1 (centres undefined)	n	n	n	n	n	n
O=C(c1cccs1)N1C[C@H](n2cc(-c3ccc(F)cc3)nn2)[C@@H](O)C[C@@H]1c1ccc(Cl)cc1	n	n	u	u	n	u
COc1ccc(N2CCN(C(=O)c3cc4c(C)nc5ccccc5c4o3)CC2)cc1	n	n	n	9.2µM	n	16µM
Cn1ccc2c(-c3ccc(CO)cc3)cc3c(c21)C1CCC3C1 (centres undefined)	n	-65	n	u	n	18µM
O=C(c1ccc(Br)cc1)N(Cc1nc2ccccc2c(=O)[nH]1)C1CCCC1	n	n	u	18.4µM	x	u
COc1ccccc1C(=O)NC(=O)COC(=O)c1ccc(C)o1	n	n	n	n	x	n
COc1ccc(CCC(=O)NCc2nc3cccnc3n2Cc2ccc(OC)cc2)cc1	n	x	x	n	n	n
Nc1nc(=S)c2n[nH]nc2[nH]1	x	x	x	u	n	u
COC(=O)[C@@]12C[C@@H](CC(=O)NCC34CC5CC(CC(C5)C3)C4)C(=O)N(Cc3ccc4c(c3)OCO4)C1=CCC(C)(C)C2	n	n	n	u	n	u
COc1ccccc1N1CCN(CCN2C(=O)C3CCCN3C2=O)CC1 (centres undefined)	n	-59	n	n	n	n
COCCNC(=O)CCSc1nc(-c2ccc(OC)cc2)cc(C(F)(F)F)n1	n	n	n	20.6µM	n	23.1µM!
C[C@H]1COc2cc(N3CC[C@H](O)C3)ccc2S(=O)(=O)N1	n	n	n	n	n	n
COc1ccc2c(CNC3CCCC3)c(C(=O)O)n(Cc3ccccc3C)c2c1	n	x	x	u	u	u
CCOc1ccccc1C(=O)NC(C)CCc1ccccc1 (centres undefined)	n	n	n	16µM	n	u
COc1ccc(OC)c(Nc2nc(-c3c(C)nc4ncccn34)cs2)c1	n	n	n	u	n	u
COCCNC(=O)CCc1nnc2ccc(N3CCC(C)CC3)nn12	n	n	n	n	n	n
O=C(CN1CCN(C(C(=O)Nc2ccc(Cl)cc2C(F)(F)F)c2ccccc2)CC1)NC1CC1 (centres undefined)	n	n	u	u	n	u
O=C(c1cc(F)cc(F)c1)N1CCC(c2nc(-c3ccc(S(=O)(=O)N4CCCC4)cc3)no2)CC1	n	x	x	u	n	u
CCC(O)c1c(-c2ccccc2)nn(C)c1Cl (centres undefined)	n	n	n	14.6µM	x	u
